Screens from PubChem BioAssay.
Cav3 T inh = inhibitors of human Cav3.2 T-type calcium channel; AID 449739; O95180; actives 4% (n = 100,000); B-score at 10 µM; Cav3.2-expressing cells, Fluo-4 calcium fluorescence FDSS; stronger effect = lower value;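 active = single-dose well whose peak fluorescence ratio is a statistical outlier from its plate by either plate-standardised score or position-corrected B-score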
E coli RNAP = inhibitors of Escherichia coli RNA polymerase | E. coli RNA polymerase, fluorescence transcription assay | P0A8V2 | inhibition, %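 (tested at 10 µM)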 | actives 0.2% (n = 62,000); in the data active = inhibition above about 20%;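 also: 0% = enzyme without compound and 100% = no enzyme blank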
Mac1 fbg enh = CD11b/CD18-fibrinogen binding enhancement | AID 1499 | K562 CD11b/CD18 adhesion to fibrinogen, ATPlite luminescence | actives 0.07% (n = 93,000) | P05107+P11215 | activation, % at 10 µM;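 active = 10 µM primary screen giving 50% or more activity, confirmed by 40% or more on retest at that dose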
Mac1 fbg inh = inhibitors of human CD11b/CD18 binding to fibrinogen. K562 CD11b/CD18 adhesion to fibrinogen, ATPlite luminescence; Mn2+ added to activate the integrin. inhibition, % at 10 µM. actives 0.54% (n = 93,000). AID 1497;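 active = primary inhibition of 50% or more at 10 µM, then 40% or more on retest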
Pyk2 oligo antag = antagonists of human Pyk2 oligomerization; Q293 cells, Pyk2 FERM NanoBiT luminescence; stronger effect = lower value; z-score (the deposit names both 25 µM and 10 µM); AID 1347419; Q14289; actives 0.83% (n = 99,000);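 active = Z-score of -3 or lower, scaled per plate to the spread of control and sample wells; inactive = z-score above -3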;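 also: negative z-score means lost luminescence so less FERM oligomerization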
* hit, by the source's call; . = not tested or not shown. Rows were chosen to be rich in hits. Some 4.2% of all compounds tested hit in one or more screens of this group.

SMILES | Cav3 T inh | E coli RNAP | Mac1 fbg enh | Mac1 fbg inh | Pyk2 oligo antag
Cc1ccc(C)c(N(CC(=O)NC2CCCC2)C(=O)c2oc(C(C)(C)C)cc2C)c1 | -4.75* | . | 5.6 | 46.0 | -1.25
CC(C)(C)C(=O)Nc1cc2nn(-c3ccccc3)nc2cc1Cl | 0.333 | . | -13.8 | 98.9* | -0.99
COc1cc(CN(C)Cc2ccccc2)cc(OC)c1O | 0.545 | . | -9.9 | 87.0* | -0.31
CCC(Sc1nc(-c2ccccc2)c(C#N)c(=O)[nH]1)C(=O)Nc1nnc(C)s1 (configuration not stated) | 0.126 | . | -5.1 | -7.5 | 0.26
CN(Cc1ccccc1)c1nc2c(c(=O)n(C)c(=O)n2C)n1CCCc1ccccc1 | -6.25* | 7.9 | -1.0 | -28.2 | -0.63
CN1/C(=C/C(=O)c2nc(S(C)(=O)=O)ncc2Cl)C(C)(C)c2ccccc21 | 1.01 | 2.7 | -3.0 | 10.4 | -3.78*
COc1ccc(NC(=O)CSc2nnc(Cc3cccs3)n2-c2ccc(C)cc2)cc1 | -5.26* | . | -0.2 | -7.8 | -2.59
CCOc1cc(CNCCO)cc(Br)c1OCc1ccc(Cl)cc1 | . | . | . | . | 0.1
CC1CCN(S(=O)(=O)c2ccc(NC(=O)Cc3ccccc3)cc2)CC1 | -5.92* | . | -1.8 | 8.9 | -0.48
Cc1ccc(NC(=O)NNC(=O)Cn2nc(-c3ccccc3)c(-c3ccccc3)c(C#N)c2=O)cc1 | -7.02* | . | . | . | 0.01
Cc1cccc(N2C(=O)C(Oc3ccc(Cl)cc3Cl)C2C=O)c1C (configuration not stated) | . | . | . | . | -1.91
Cc1nc(CS(=O)c2ccc(Cl)cc2)cc(NCc2ccc(Cl)cc2Cl)n1 (configuration not stated) | -5.75* | . | 2.4 | -21.2 | 0.91
CCOC(=O)c1cc(C(C)(C)C)oc1CNC(=O)c1c(C)oc2c1CCCC2 | -4.63* | . | . | . | -0.52
COc1cccc(NC(=O)CSc2nnc(-c3ccc(C)cc3)o2)c1 | -0.115 | 1.1 | -1.7 | -0.7 | .
CCCN(CCC)C(=O)CSc1nc2n[nH]c(C)c2c(=N)n1-c1ccc(OC)cc1 | . | . | -0.4 | 3.3 | -2.48
Cc1sc(NC(=O)CSC2=NCCS2)nc1-c1ccccc1 | -4.39* | . | -2.9 | 9.4 | 0.13
CCOc1cc(CNCCO)cc(Br)c1OCc1ccccc1Cl | -0.218 | . | -7.4 | 73.5* | 1.08
CCOC(=O)C1CN(S(=O)(=O)c2ccc(OC)cc2)c2cc(S(=O)(=O)CC)ccc2O1 (configuration not stated) | 1.31 | . | . | . | 0.66
O=C(Cn1c2ccccc2c(=O)c2ccccc21)N/N=C/c1cc([N+](=O)[O-])ccc1N1CCCCCC1 | -0.748 | . | 107.4* | -9.3 | -0.78
OCC(CO)(CO)N=Cc1cc(Br)ccc1O | -7.11* | 8.2 | 28.6 | 0.6 | 0.34
O=S(c1ccc2ccccc2c1)c1cnns1 (configuration not stated) | 0.814 | . | . | . | 0.65
CCNC(=S)N(Cc1ccccc1)Cc1nc2ccccc2c(=O)[nH]1 | . | . | . | . | -0.79
O=C(Nc1nnc(-c2ccc3c(c2)CCCC3)o1)C1COc2ccccc2O1 (configuration not stated) | -4.88* | 8.2 | 2.2 | 3.2 | .
CCCN(CCC)C(=O)C1CCN(c2cc(C)nc3c(-c4ccc(OC)c(OC)c4)c(C)nn23)CC1 | -1.44 | 3.6 | -7.1 | -0.5 | .
C=CCOC(=O)C1=C[C@H](c2ccc3c(c2)OCO3)C[C@H](OCCCCO)O1 | -0.167 | . | . | . | .
SMILES | Cav3 T inh | E coli RNAP | Mac1 fbg enh | Mac1 fbg inh | Pyk2 oligo antag
Cc1ccc(-c2c3c(nc4sc(C(N)=O)c(N)c24)CCC3)cc1 | 0.625 | . | . | . | 0.09
COc1cc(CNc2ccc(O)cc2)cc(Br)c1OCc1ccccc1F | . | . | -7.9 | 72.2 | .
Cc1[nH]n(-c2cccc3ccccc23)c(=O)c1/C=N/c1sc2c(c1C#N)CCC2 | . | . | -13.3 | 100.3* | 0.13
CC(=O)N1c2ccccc2C(C)(c2ccccc2)CC1(C)C (configuration not stated) | -4.99* | . | -2.7 | -11.4 | -0.18
O=C1C2C3C=CC(C2C(=O)N1C1CCCCC1)C1C2C(=O)N(C4CCCCC4)C(=O)C2C31 (configuration not stated) | . | . | 4.8 | 5.2 | .
CCN(CC)S(=O)(=O)c1cccc(S(=O)(=O)N2CCCCC2)c1 | -0.0141 | . | -7.1 | 3.1 | -0.53
Cc1[nH]c2ccccc2c1SCC(=O)N1CCN(c2ccccc2)CC1 | -3.2 | . | 9.3 | 10.5 | .
COc1ccccc1CN(Cc1nc2ccccc2c(=O)[nH]1)C(=O)Nc1ccccc1C | -5.94* | . | 1.9 | -12.5 | -1.36
Cn1c(=O)c2c(nc(Oc3ccc4c(c3)OCO4)n2Cc2ccc(Cl)cc2)n(C)c1=O | 0.558 | 9.1 | 4.0 | -10.7 | 0.78
O=C(CC(c1ccccc1)c1cc(Br)ccc1O)NCc1ccco1 (configuration not stated) | -9.88* | 4.2 | -0.6 | -3.1 | -2.37
Cc1ccc(S(=O)(=O)C(C#N)c2nc3ccccc3nc2N2CCCCC2)cc1 (configuration not stated) | . | 13.2 | -3.5 | 27.2 | .
O=C(NC1CCCCC1)C(c1cccnc1)N(CCc1ccccc1)C(=O)Cc1cccs1 (configuration not stated) | . | . | 0.0 | -8.3 | .
O=C(Nc1ccnc(-c2cccnc2)n1)c1cccc(Cl)c1Cl | -0.318 | . | . | . | -0.28
Cc1ccc(C)c(N2CCN(S(=O)(=O)c3ccc4c(c3)OCCO4)CC2)c1 | -1.85 | -2.8 | 1.1 | 12.3 | -3.92*
Cc1cc(C)cc(N(C(=O)Cc2cccs2)C(C(=O)NC2CCCCC2)c2ccccn2)c1 (configuration not stated) | -5.26* | . | . | . | -1.72
CC(=O)C1=NN(c2ccccc2)C2(S1)S/C(=C\c1ccccc1)C(=O)N2c1ccccc1 (configuration not stated) | -1.82 | . | -2.3 | -0.5 | -1.43
Cc1nn(C)cc1/C=N\NC(=O)c1ccc2c(c1)c(C)c(C)n2Cc1ccccc1 | -3.83* | . | -3.9 | 2.8 | -1.01
CC1CCN(CCCn2c(=S)[nH]c3ccc(N4CCOCC4)cc3c2=O)CC1 | -4.66* | 6.4 | . | . | -0.96
CCOC(=O)c1cnc2c(OC)cccc2c1Nc1ccc2c(c1)OCCO2 | . | . | 0.3 | -4.6 | .
CCCCCCNC(=O)CC(c1ccccc1)c1cc(Br)ccc1O (configuration not stated) | -5.94* | . | . | . | -2.58
CC(C)(C)c1cc(C(F)(F)F)nc(SCCCNC(=O)c2ccco2)n1 | -4.63* | 2.3 | -2.4 | 13.4 | -0.07
CCCCOC(=O)c1ccc(NC(=O)c2c(N)n(C)c(=O)[nH]c2=O)cc1 | 0.085 | . | . | . | .
COC(=O)C1N[C@@H]([C@@H](NC(=O)COc2ccccc2)C(=O)NC2CC2)SC1(C)C (some centres not stated) | 1.02 | . | . | . | .
O=C(NOC(=O)c1ccccc1Cl)c1cccs1 | 0.00625 | . | -4.1 | -19.0 | -0.43
Cn1nnnc1SCC(=O)N1CCN(c2cccc(Cl)c2)CC1 | . | 4.3 | -4.2 | -5.8 | -0.6
COC(=O)CCCCCN1C(=O)NC(C2CC2)C(C(=O)OCc2ccccc2)=C1C (configuration not stated) | -0.967 | . | . | . | .
